Laboratory results: PubChem BioAssay AID493122 (National Center for Advancing Translational Sciences (NCATS), 2011)
The source made the active and inactive calls. No rule for the calls is given here.

Assay: Concentration response cycloheximide confirmation counterscreen for small molecule inhibitors of Shiga toxin
Conditions: protein synthesis reporter, cells; series mostly up to 76.6 µM

Row | SMILES | outcome
1 | CN(C)S(=O)(=O)c1ccc(C(=O)OCC(=O)c2ccc3c(c2)NC(=O)CO3)cc1 | inactive
2 | O=C(NC1CCCC1)c1cc(Cl)ccc1[N+](=O)[O-] | inactive
3 | COc1ccc(C(C)(C)C)cc1NC(=O)c1ccc2c(c1)SC1=NS(=O)(=O)CCN12 | inactive
4 | Cc1cccc(NC(=O)CCN2C(=O)c3ccccc3S2(=O)=O)c1C | inactive
5 | O=C(CC(c1ccccc1)c1cc(Cl)ccc1O)N1CCCC1 (stereo unspecified) | inactive
6 | CCOC(=O)C1(CCCc2ccccc2)CCN(C(=O)CCn2cncn2)CC1 | inactive
7 | C=CCNC(=O)c1ccc(C)c(Br)c1 | inactive
8 | CN(C)S(=O)(=O)c1ccc(C(=O)Nc2ccc(CN3CCCC3)cc2)cc1 | inactive
9 | COc1ccccc1CNC(=O)c1csc2c1CCCC2 | inactive
10 | CCn1c2ccccc2c2cc(NC(=O)c3cccc([N+](=O)[O-])c3)ccc21 | inactive
11 | CN(C(=O)c1ccc2c(=O)n3c(nc2c1)CCCCC3)c1ccccc1 | inactive
12 | CC(=O)c1ccc(N2CCN(S(=O)(=O)c3ccc4c(c3)CC(C)N4C(C)=O)CC2)cc1 (stereo unspecified) | inactive
13 | Cc1cc(C(=O)COC(=O)CNS(=O)(=O)c2ccc3ccccc3c2)c(C)n1-c1ccccc1 | inactive
14 | O=C(Nc1ccccc1)c1ccc[nH]1 | inactive
15 | CC(C)CNC(=O)c1noc2c1CCCC2 | inactive
16 | CC1CCC/C=C/C2CC(O)CC2C(O)/C=C/C(=O)O1 (stereo unspecified) | inactive
